# Screens (PubChem)
# Sampled rows, rich in hits. Any-hit rate of the full collection: about 21%.
# CYP2C9 activ: CYP2C9 (human) activation; activation factor at 5 µM; 1.4% of 96,000 active; recombinant CYP2C9, luciferin-H conversion, luminescence; stronger effect = higher value; factor 1 = untreated enzyme, 0 = blocked; AID 1024; P11712;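 active = activation factor of 2 or more for CYP2C9 at a 5 µM dose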
# Target sequence (P11712 whole entry, looked up): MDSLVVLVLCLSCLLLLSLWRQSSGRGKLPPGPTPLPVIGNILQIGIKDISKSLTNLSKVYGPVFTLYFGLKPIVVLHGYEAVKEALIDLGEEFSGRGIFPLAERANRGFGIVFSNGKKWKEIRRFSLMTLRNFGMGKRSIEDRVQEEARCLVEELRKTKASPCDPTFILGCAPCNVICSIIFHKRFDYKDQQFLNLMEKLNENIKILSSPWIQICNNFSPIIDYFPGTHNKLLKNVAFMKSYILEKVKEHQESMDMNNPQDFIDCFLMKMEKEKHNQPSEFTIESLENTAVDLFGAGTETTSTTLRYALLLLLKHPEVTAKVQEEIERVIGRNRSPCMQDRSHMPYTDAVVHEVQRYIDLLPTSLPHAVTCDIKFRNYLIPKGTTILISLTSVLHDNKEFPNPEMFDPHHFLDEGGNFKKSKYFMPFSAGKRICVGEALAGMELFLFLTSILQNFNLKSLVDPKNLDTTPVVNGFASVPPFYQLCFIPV
# CYP2C19 activ: cytochrome P450 2C19 (human) activation | recombinant CYP2C19, luciferin-H EGE luminescence; stronger effect = higher value; 0 = fully inhibited enzyme, 1 = untreated enzyme | P33261 | 96,000 tested, under 10 active | AID 1025 | activation factor at 5 µM;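 active = activation factor of at least 2 at 5 µM in the primary screen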
# MRP1 act: activators of MRP-1 | H69AR cells + doxorubicin, viability rescue, CellTiter-Glo | viability increase, % at 10 µM | 0.61% of 140,000 active | AID 799;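 active = viability gain under doxorubicin at or above a set limit, the compound median plus 3 SD, cut at about 4.7% in these data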;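 note: MRP-1 overexpressing cells given doxorubicin 25 µM after compound pretreatment; 18-22 h compound pretreatment then 72 h with doxorubicin before readout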
# CYP2C9 inh: blocks human cytochrome P450 2C9 | P11712 | CYP2C9 Supersomes, luciferin-H conversion, luminescence | inhibition, % at 5 µM | 20% of 96,000 active | AID 777;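 active = blocking of liver enzyme CYP2C9 beyond about 50% at 5 µM, limit read from the data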
# MRP reversal: compounds reversing MRP-mediated drug resistance. differential viability (reversal), % at 10 µM. 0.04% of 85,000 active. H69AR cells + 2 uM doxorubicin, CellTiter-Glo, 72 h;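 active = viability drop by adding the cancer drug above about 55%, with treated viability meeting a 40% cutoff, limit read from the data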;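 note: larger differential means the compound sensitizes cells more to doxorubicin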
# CYP2C19 inh: inhibitors of human CYP2C19 | P33261 | CYP2C19 Supersomes, luciferin-H EGE luminescence, 30 min | inhibition, % at 5 µM | 21% of 96,000 active | AID 778;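 active = CYP2C19 inhibition above a set limit at 5 µM in the primary screen, cut at about 50% in these data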
# Hits are given with their value; i = inactive; nt = not tested or not shown.
SMILES,CYP2C9 activ,CYP2C19 activ,MRP1 act,CYP2C9 inh,MRP reversal,CYP2C19 inh
O=C(CSc1nnc(COc2ccccc2)n1Cc1ccco1)c1ccc(F)cc1,i,i,i,i,i,i
CSC(=NC1CCCCC1)NS(=O)(=O)c1ccccc1,i,i,i,i,i,79.7
CCOc1cccc(CNn2cnnc2)c1OCc1ccccc1Cl,i,i,i,i,i,76
CCCOc1ccccc1C1CC(=O)Nc2cc3c(cc21)OCCO3 (configuration not stated),nt,nt,i,nt,nt,nt
CC(C)(C)C(=O)Nc1ncc(C(F)(F)F)cc1Cl,i,i,i,i,i,i
CCn1c(SCC(=O)N/N=C/C(C)=C/c2ccco2)nnc1-c1ccccc1,i,i,i,i,nt,85
CCOC(=O)CC(=O)CSc1nc(-c2cccnc2)cc(C)c1C#N,i,i,i,81,i,i
O=C(O)C1C2C=CC3(CN(Cc4ccncc4)C(=O)C13)O2 (configuration not stated),nt,nt,i,nt,nt,nt
COc1ccc(-c2noc(CCC(=O)NCCN3CCN(c4ccccc4F)CC3)n2)cc1,i,i,i,69,i,i
COc1ccc(CNC(=O)C2CCCN(S(=O)(=O)c3c(C)n[nH]c3C)C2)cc1 (configuration not stated),i,i,i,i,i,i
Brc1cccc(-c2nnc(SCc3ccon3)n2-c2ccccc2)c1,i,i,i,i,i,50.4
CCCCOc1ccc(/C=C2/Sc3ccccc3C2=O)cc1,i,i,i,i,nt,i
COc1cc(C=O)ccc1OCCSc1ccc(C)cc1,i,i,i,67.7,nt,85.0
CC1Oc2ccccc2N(CC(=O)c2cccc(Cl)c2)C1=O (configuration not stated),i,i,i,93,nt,97
COc1cc(/C=C/C(=O)NCCN2CCOCC2)cc(OC)c1OC,nt,nt,i,nt,nt,nt
CCn1nnnc1SCC(=O)Nc1cc(OC)cc(OC)c1,i,i,i,i,i,i
CCn1c(O)c(N=NC(=O)CNC(=O)/C=C/c2ccco2)c2ccccc21,i,i,i,65,i,50
O=Cc1c[nH]c2ccc(S(=O)(=O)N3CCOCC3)cc12,nt,nt,i,nt,nt,nt
COc1cc(OC)cc(-c2nnc(SCc3c(F)cccc3Cl)o2)c1,i,i,i,63.3,i,i
Cc1cc(C=O)c(C)n1-c1cc(C(F)(F)F)ccc1N1CCOCC1,i,i,i,i,i,92
Cc1ccc(Cc2cnc(NC(=O)/C(C#N)=C/c3ccc(-c4ccccc4[N+](=O)[O-])o3)s2)cc1,i,i,i,54,nt,i
NC(=O)c1ccc(-n2nnnc2SCc2ccc(F)cc2)cc1,i,i,i,i,i,75
COC(c1ccccc1)c1c(-c2ccccc2)nn(C)c1Cl (configuration not stated),i,i,i,70.8,nt,94.1
CC(C)COC(=O)c1ccc2c(c1O)C(=O)c1ccccc1C2=O,i,i,i,i,i,i
O=C(CN1CCN(c2ccccn2)CC1)Nc1ccc(OCc2ccccc2)cc1,i,i,i,i,i,i
SMILES,CYP2C9 activ,CYP2C19 activ,MRP1 act,CYP2C9 inh,MRP reversal,CYP2C19 inh
COc1cccc(/C=N/NC(=O)Cn2nc(C)c([N+](=O)[O-])c2C)c1O,nt,nt,6.6,nt,nt,nt
Cn1nccc1C(=O)Nn1cnnc1,i,i,i,i,i,i
O=C(O)C1C2C=CC(O2)C1C(=O)NCCC1=CCCCC1 (configuration not stated),nt,nt,i,nt,i,nt
CCc1ccccc1NC(=O)CSc1nc(-c2ccccc2)nn1C(=O)c1cccc([N+](=O)[O-])c1,i,i,i,73.8,nt,76.4
c1ccc(-n2nnnc2Oc2cccc3cccnc23)cc1,2.7,i,i,i,i,89.9
Cc1ccc(NS(=O)(=O)c2cccc(C(=O)OCC(=O)NCc3ccco3)c2)cc1,i,i,i,86,i,59
Cc1cccc(NC(=O)C2CC(=O)OC23CCCCC3)c1 (configuration not stated),i,i,i,i,i,76.5
COc1ccccc1-n1cnc2cc(NCc3cccs3)ccc21,i,i,i,i,i,70
COC(=O)CCN(C(=O)C1C2CC3CC(C2)CC1C3)c1ccccn1 (configuration not stated),i,i,i,i,i,i
COc1ccc2cc(CCNC(=O)c3c(-c4ccccc4Cl)noc3C)c(=O)[nH]c2c1,i,i,i,67,i,i
COc1ccccc1NC(=O)c1ccc(NS(=O)(=O)c2cccc3cccnc23)cc1,nt,nt,i,nt,nt,nt
Cn1c(=O)c(Nc2ccc(O)cc2)c2c3c(cccc31)C(=O)c1ccccc1-2,nt,nt,i,nt,nt,nt
O=c1oc2c3c4c(cc2cc1-c1nc2ccccc2[nH]1)CCCN4CCC3,nt,nt,nt,nt,i,nt
CCCCN(CC)S(=O)(=O)c1ccc(C(=O)Nc2nnc(CSC)o2)cc1,i,i,i,81.8,nt,i
CC(Sc1nnc(-c2cccs2)n1-c1ccccc1)C(=O)NCc1ccc2c(c1)OCO2 (configuration not stated),i,i,i,93,i,75
CCOC(=O)c1ccc(NC(=O)COc2ccc(S(=O)(=O)NC(C)(C)C)cc2)cc1,nt,nt,i,nt,i,nt
O=C1CC(N2CCN(S(=O)(=O)c3cccc(C(F)(F)F)c3)CC2)C(=O)N1Cc1ccccc1 (configuration not stated),i,i,i,i,i,59
Cc1cc2ccccc2c(=O)n1CC(=O)NCC(=O)N(C)C1CCCCC1,i,i,i,i,i,i
O=C1CCN1C1(C(=O)NC2CCCCC2)CCCC1,nt,nt,i,nt,nt,nt
CCN1C(=O)c2ccccc2S(=O)(=O)c2ccc(C(=O)NCc3cccnc3)cc21,i,i,i,97.8,i,58.5
Cc1nn(-c2cc(N(S(C)(=O)=O)S(C)(=O)=O)c(Cl)cc2Cl)c(=O)n1C,nt,nt,i,nt,nt,nt
CCOC(=O)CN(Cc1sccc1C)C(=O)Nc1ccc(OCC)cc1,nt,nt,i,nt,nt,nt
O=C(Nc1nccs1)c1cccc(NC(=O)c2ccco2)c1,nt,nt,i,nt,i,nt
Cc1ccc(/C(O)=C2/C(=O)C(=O)N(Cc3cccnc3)C2c2ccccn2)cc1 (configuration not stated),i,i,i,90,i,66
Cc1ccc(C(=O)Nc2ccon2)cc1S(=O)(=O)N1CCCCCC1,i,i,i,i,i,88
O=C(NCCOc1cccc(Cl)c1Cl)c1cc(-n2cnnc2)ccc1Cl,i,i,i,54.3,nt,69.6
